{
  "source": "paper PMC9574860",
  "about": "“Chemical Toolkit for PARK7: Potent, Selective, and High-Throughput” (Journal of Medicinal Chemistry, 2022)",
  "note": "In all, about 7,900 compounds went through this assay and about 400 (5.1%) showed an effect of 50% or more. This is one part of a sample in which strong results are shown more often than they occur.",
  "data": [
    {"molecular_target": "Parkinson's disease protein 7 (PARK7/DJ1) (human, UniProt Q99497)", "sequence (Q99497 whole entry, looked up, the tested form may be a part)": "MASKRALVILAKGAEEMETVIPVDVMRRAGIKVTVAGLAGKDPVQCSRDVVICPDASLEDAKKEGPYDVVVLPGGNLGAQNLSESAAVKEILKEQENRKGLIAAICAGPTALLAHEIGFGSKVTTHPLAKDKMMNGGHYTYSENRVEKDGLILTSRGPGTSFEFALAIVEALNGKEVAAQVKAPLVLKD", "experiment": "primary screen, percent inhibition; read as competition with a fluorescent probe by fluorescence polarization; higher = more effect of the substance", "settings": "100 µM", "summary_of_the_method": "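Fluorescence-polarization probe displacement (JYQ-107, 20 nM final, 2 h) after 2 h preincubation of PARK7 (0.2 μM final) with each fragment at 100 μM final. Read-out ex/em 480/520 nm; remaining activity derived from FP signal loss relative to reference controls.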", "units": {"Inhibition %": "%"}, "values": [
      {"smiles": "O=C(CCCl)N1CCN(c2ccccn2)CC1", "Inhibition %": 12.9},
      {"smiles": "CN(c1cnn(C)c1)S(=O)(=O)c1ccccc1S(=O)(=O)F", "Inhibition %": 98.1},
      {"smiles": "Cc1cc(C(=O)CCl)c(C)n1CC(F)(F)F", "Inhibition %": 1.46},
      {"smiles": "N#Cc1ccc(S(=O)(=O)F)cc1", "Inhibition %": 60.6},
      {"smiles": "CC1(C)OB(c2cc(Cl)ccc2N)OC1(C)C", "Inhibition %": 13.4},
      {"smiles": "NS(=O)(=O)c1cccc(NC(=O)Oc2ccccc2)c1", "Inhibition %": 4.87},
      {"smiles": "CN(C)CCc1ccc(B(O)O)cc1.Cl", "Inhibition %": 2.57},
      {"smiles": "O=C(CCl)NC(=O)NCCc1cccs1", "Inhibition %": 11.2},
      {"smiles": "C=CC(=O)NCC1CCC2(COC(C)C2)O1", "note": "(stereo not shown)", "Inhibition %": 2.62},
      {"smiles": "C=C(C)Cn1c(C#N)nc(C)c1C", "Inhibition %": 2.82},
      {"smiles": "CN1C(=O)C(C#N)=C(N)C12CCCC2", "Inhibition %": 9},
      {"smiles": "CCCn1nc2c(cc1=O)CN(C1CC(C)OC1=O)CC2", "note": "(stereo not shown)", "Inhibition %": 86.8},
      {"smiles": "O=C(CCl)N1c2ccccc2NC(=O)C12CCCC2", "Inhibition %": 42.3},
      {"smiles": "Cc1ccc(Oc2ccccc2NC(=O)CCl)cc1", "Inhibition %": 2.56},
      {"smiles": "C=CC(=O)Nc1cnn2ccccc12", "Inhibition %": 97},
      {"smiles": "C=CC(=O)N1CCC(Cc2ccncc2)C1", "note": "(stereo not shown)", "Inhibition %": 6.08},
      {"smiles": "C=CC(=O)N1CCN2CCOCC2C1", "note": "(stereo not shown)", "Inhibition %": 8.35},
      {"smiles": "O=C(Cn1ncc2ccccc21)Nc1cccc(S(=O)(=O)F)c1", "Inhibition %": 94.6},
      {"smiles": "Cc1nn(C)c(Cl)c1C=CC(=O)N1CCC(N)C1.Cl", "note": "(stereo not shown)", "Inhibition %": 17.1},
      {"smiles": "CSC1(CNc2cccc(C#N)n2)CCC1", "Inhibition %": 11.9},
      {"smiles": "CCN(c1ccc(C(=O)CCl)cc1)S(C)(=O)=O", "Inhibition %": 95.1},
      {"smiles": "C=CC(=O)N1CCCC(c2nnc3n2CCC3)C1", "note": "(stereo not shown)", "Inhibition %": 5.59},
      {"smiles": "CCc1nccn1S(=O)(=O)c1cc(Cl)c(C)cc1OC", "Inhibition %": 4.53},
      {"smiles": "C=CC(=O)NC1CCCN(c2ccc(F)cc2C)C1", "note": "(stereo not shown)", "Inhibition %": 6.65},
      {"smiles": "COC(F)(F)C(F)(F)c1ccc(B2OC(C)(C)C(C)(C)O2)cc1", "Inhibition %": 6.09},
      {"smiles": "CN1CCC(n2cc(-c3ccc(S(=O)(=O)F)cc3)nn2)C1=O", "note": "(stereo not shown)", "Inhibition %": 9.08},
      {"smiles": "C=CC(=O)N(C)CC(=O)N1c2ccccc2NC(=O)CC1C", "note": "(stereo not shown)", "Inhibition %": 1.23},
      {"smiles": "CC(C)c1ccc(CCNC(=O)CCl)cc1", "Inhibition %": 22},
      {"smiles": "Cc1cc(OC(F)F)ccc1B1OC(C)(C)C(C)(C)O1", "Inhibition %": 3.76},
      {"smiles": "C=CC(=O)NCCC1CCCCO1", "note": "(stereo not shown)", "Inhibition %": 2.29},
      {"smiles": "N#Cc1cc(N2CCCC2)c2ccccc2n1", "Inhibition %": 3.59},
      {"smiles": "CC(c1cc2ccccc2o1)N(C)C(=O)CCl", "note": "(stereo not shown)", "Inhibition %": 96.1},
      {"smiles": "Cc1ccc(NS(=O)(=O)CCCS(=O)(=O)F)nc1", "Inhibition %": 80.1},
      {"smiles": "CC(=O)c1ccccc1NC(=O)CCl", "Inhibition %": 19},
      {"smiles": "N#Cc1cc(F)ccn1", "Inhibition %": 5.03},
      {"smiles": "COc1ccccc1CNC(=O)n1ccnc1", "Inhibition %": 5.2},
      {"smiles": "CC1CC(N2CCc3sccc3C2)C(=O)O1", "note": "(stereo not shown)", "Inhibition %": 13.9},
      {"smiles": "NCC1CCCCN1C(=O)C=Cc1ccccn1", "note": "(stereo not shown)", "Inhibition %": 1.06},
      {"smiles": "CCOc1ccncc1S(=O)(=O)Oc1cccc(F)c1", "Inhibition %": 58.4},
      {"smiles": "C=CC(=O)Nc1ccc2c(c1)CCC(C)(C)O2", "Inhibition %": 6.26},
      {"smiles": "N#Cc1ncn(CC2CCCO2)n1", "note": "(stereo not shown)", "Inhibition %": 1.91},
      {"smiles": "Cc1ccc(NC(=O)CCl)cc1Br", "Inhibition %": 75},
      {"smiles": "C=CC(=O)N1CCN(c2c(F)cccc2OC)CC1", "Inhibition %": 12},
      {"smiles": "COc1cccc(NC(=O)CCl)c1", "Inhibition %": 19.1},
      {"smiles": "O=C1OCCC1N1CCN(C(=O)c2cccs2)CC1", "note": "(stereo not shown)", "Inhibition %": 9.27},
      {"smiles": "C=CC(=O)N1CCN(S(=O)(=O)CC)CC1", "Inhibition %": 11.7},
      {"smiles": "N#Cc1ccc(NS(=O)(=O)C=Cc2ccccc2)cc1", "Inhibition %": 10.5},
      {"smiles": "CCOc1ccc(S(=O)(=O)n2nc(C)cc2C)cc1", "Inhibition %": 3.86},
      {"smiles": "Cn1nccc1[C@@H]1OCC[C@H]1CN1CC=C(B(O)O)CC1", "Inhibition %": 44.8},
      {"smiles": "O=C1NC(=O)C(CCS(=O)(=O)F)N1", "note": "(stereo not shown)", "Inhibition %": 97.6},
      {"smiles": "CCN(Cc1ccc(OC)c(F)c1)C(=O)CCl", "Inhibition %": 10},
      {"smiles": "N#CC(c1ccccc1)N1CCN(C(=O)CCl)CC1", "note": "(stereo not shown)", "Inhibition %": 18.3},
      {"smiles": "O=C(CCl)Nc1ccc(Br)cc1C(=O)O", "Inhibition %": 46.1},
      {"smiles": "O=C(Nc1ccccc1)c1cccnc1S", "Inhibition %": 3.52},
      {"smiles": "C=CC(=O)N1CC(c2ccccc2)C1", "Inhibition %": 12.4},
      {"smiles": "CC(C)(C)OC(=O)N1CCC(B2OC(C)(C)C(C)(C)O2)C1", "note": "(stereo not shown)", "Inhibition %": 1.29},
      {"smiles": "C=CC(=O)NC1COc2cc(F)cc(F)c21", "note": "(stereo not shown)", "Inhibition %": 3.21},
      {"smiles": "Cc1cccc(C)c1N1C(=O)CN=C1S", "Inhibition %": 1.33},
      {"smiles": "Cl.O=C(CCl)Nc1cccnn1", "Inhibition %": 26.1},
      {"smiles": "CC(C)c1nc2c(n1C)CCN(c1cccnc1C#N)C2", "Inhibition %": 87},
      {"smiles": "N#CC(=Cc1ccco1)C(=O)Nc1nnc(C(F)F)s1", "Inhibition %": 4.49}
    ]}
  ]
}
